Here are results for 16 molecules from PubChem BioAssay (NCATS).

The nature of test [1]: qHTS Assay for Identifying Gametocytocidal Compounds (AID 743244).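 For max response: % is set by controls: 0 for no effect and ±100 for the full control effect; actives lower the fluorescent signal which means gametocytes are killed.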 Note: potency is the fitted concentration of half-maximal effect. The note with it: P. falciparum 3D7 stage III-V gametocytes, alamarBlue, 72 h; max response: stronger effect = lower value. The procedure, abridged:
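Stage III–V gametocytes of P. falciparum 3D7 were seeded at 20,000 cells/well onto pre-dispensed compounds. After 72 h, 37 °C, 5% CO2, alamarBlue was added for another 24 h.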
(In general: In qHTS, concentration-response curves come from the screen itself.)

Test [2] has as its target T1, Hexokinase-4 (Homo sapiens) + Glucokinase regulatory protein (Homo sapiens) (UniProt P35557+Q14397). Put plainly: qHTS assay for inhibitors of recombinant human GCK-GKRP interaction: Diaphorase-coupled assay (AID 743205). The essentials: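 A kinetic fluorescence read (Ex 525/Em 590 nm, every minute for 30 minutes) tracked resorufin from a G6PDH-diaphorase coupled GCK reaction. It contained 10 nM GST-GCK, 10 nM FLAG-GKRP, 5 mM glucose, 0.4 mM ATP in Hepes pH 7.6. Normalized to with/without-enzyme DMSO controls.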

Test [3] addresses T1, Hexokinase-4 (Homo sapiens) + Glucokinase regulatory protein (Homo sapiens). The experiment in a line: qHTS assay for inhibitors of recombinant human GCK-GKRP interaction: ADP-Glo assay (AID 743206).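 Note: plate controls were DMSO plus enzyme for no effect and no enzyme for full effect.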 The essentials:
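GST-GCK and FLAG-GKRP (15 nM each in the dispensed mix, with 2 uM S6P) react with 0.4 mM ATP and 5 mM glucose (final) in Hepes pH 7.6 for 60 min at room temperature. ADP is measured by ADP-Glo luminescence.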

Test [4] shares this target. The experiment in a line: qHTS assay for inhibitors of recombinant human GCK-GKRP interaction: HTRF assay (AID 743207).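 Note: 0% = DMSO with GCK present and -100% = DMSO wells lacking GCK.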 The essentials: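 After 60 min equilibration at room temperature with anti-FLAG XL665 and anti-GST antibodies, FRET ratio (665/615 nm, excitation 320 nm) was read. Proteins: GST-GCK and FLAG-GKRP, each 5 nM, plus 2 uM S6P, pH 7.1 buffer; GCK-free wells define minimum signal.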

Test [5] can be described thus: qHTS profiling of the MIPE4 collection as inhibitors of Plasmodium falciparum (3D7) proliferation (AID 743344; call rule not given here;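 note: scaled between DMSO vehicle wells and 0.29 µM artemisinin as full inhibition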). The note with it: P. falciparum 3D7 in erythrocytes, SYBR Green DNA fluorescence, 72 h; at 28.5 µM (top of the series). The essentials:
(§1)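 Erythrocytes infected with P. falciparum (0.3% parasitemia, 2.5% hematocrit) incubated with compounds 72 h at 37 C, 5% CO2. Lysis with saponin/Triton buffer containing SYBR Green I, overnight at room temperature in the dark; DNA fluorescence (485/535 nm) normalised to 0.29 uM artemisinin and DMSO.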

A short description of test [6]: qHTS profiling of the MIPE4 collection as inhibitors of Plasmodium falciparum (DD2) proliferation (AID 743345; call rule not given here). The note with it: P. falciparum Dd2 in erythrocytes, SYBR Green DNA, 72 h; at 28.5 µM (top of the series) unless noted. The essentials:
as §1

A short description of test [7]: qHTS profiling of the MIPE4 collection as inhibitors of Plasmodium falciparum (DD2) proliferation (Rep 2) (AID 743346; call rule not given here). The following applies: P. falciparum Dd2 in erythrocytes, SYBR Green DNA, 72 h; at 28.5 µM (top of the series). The essentials:
as §1

Test [8] can be described thus: qHTS profiling of the MIPE4 collection as inhibitors of Plasmodium falciparum (HB3) proliferation (AID 743347; call rule not given here;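 note: plate controls were DMSO vehicle wells for no effect and artemisinin wells for full effect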). The following applies: P. falciparum HB3 in erythrocytes, SYBR Green DNA, 72 h; at 28.5 µM (top of the series). The essentials: as §1

Values joined by “and” are separate entries in the source; they are usually repeats but may differ in a detail not shown here. Identical values can stand only once. Inconclusive results are not listed. Active and inactive are the calls of the source. Unless noted, calls come from the whole dose curve; as a rule, active = well fitted curve in the direction sought with a large enough effect; inconclusive = small, poorly fitted or top-dose-only effect, or another doubt; inactive = no such curve, though single readings can be large or run the other way.

T1 sequence (P35557 whole entry, looked up): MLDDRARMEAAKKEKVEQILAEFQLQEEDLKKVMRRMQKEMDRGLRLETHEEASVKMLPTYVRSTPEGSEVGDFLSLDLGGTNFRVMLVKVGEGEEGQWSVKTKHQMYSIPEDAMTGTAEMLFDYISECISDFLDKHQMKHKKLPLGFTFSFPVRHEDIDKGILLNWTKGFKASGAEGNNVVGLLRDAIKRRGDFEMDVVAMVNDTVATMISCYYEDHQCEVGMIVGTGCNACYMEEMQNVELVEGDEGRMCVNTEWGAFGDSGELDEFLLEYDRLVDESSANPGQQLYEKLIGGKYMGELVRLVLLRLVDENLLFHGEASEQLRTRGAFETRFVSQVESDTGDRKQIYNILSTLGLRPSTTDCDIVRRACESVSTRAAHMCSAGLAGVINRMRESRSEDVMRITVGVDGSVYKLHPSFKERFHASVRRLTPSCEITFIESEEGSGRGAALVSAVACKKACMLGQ
T1 sequence (Q14397 whole entry, looked up): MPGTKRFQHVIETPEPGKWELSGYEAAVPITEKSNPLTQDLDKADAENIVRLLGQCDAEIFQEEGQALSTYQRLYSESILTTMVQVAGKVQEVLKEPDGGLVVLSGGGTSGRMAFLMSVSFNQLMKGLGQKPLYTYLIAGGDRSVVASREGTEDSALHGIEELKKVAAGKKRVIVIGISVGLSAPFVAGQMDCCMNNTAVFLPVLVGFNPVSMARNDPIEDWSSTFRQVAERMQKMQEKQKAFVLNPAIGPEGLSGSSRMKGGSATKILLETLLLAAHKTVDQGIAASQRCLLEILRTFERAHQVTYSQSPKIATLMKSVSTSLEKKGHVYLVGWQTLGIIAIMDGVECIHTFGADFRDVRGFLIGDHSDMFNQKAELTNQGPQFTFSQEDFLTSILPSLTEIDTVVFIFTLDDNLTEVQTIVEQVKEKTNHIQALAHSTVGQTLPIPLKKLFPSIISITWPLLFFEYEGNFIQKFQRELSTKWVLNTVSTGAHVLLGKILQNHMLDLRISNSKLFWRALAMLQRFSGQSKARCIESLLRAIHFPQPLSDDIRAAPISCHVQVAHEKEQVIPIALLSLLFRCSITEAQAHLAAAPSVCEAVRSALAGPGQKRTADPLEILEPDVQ

Regarding `O=C(Nc1cc(C(F)(F)F)cc(C(F)(F)F)c1)c1cc(Cl)ccc1O`, the Potency in test [1] is 7.43 µM (active).

For `C[C@]12N[C@H](Cc3ccccc31)c1ccccc12`, the result in test [2], in test [3] and in test [4] was inactive. In addition, the max response in test [1] is -6.68% (inactive) and -2.83% (inactive) and -7.09% (inactive).

In the case of `c1ccc(C2(c3ccccc3)CC2C2=NCCN2)cc1` (centres undefined), the result in test [2], in test [3] and in test [4] was inactive. Moreover, the max response in test [1] is -4.94% (inactive) and 21.7% (inactive).

For `CC[C@@H](C(N)=O)N1CCCC1=O`, the result in test [2], in test [3] and in test [4] was inactive. Further, in test [1], the max response was 27.6% (inactive). In test [5], this molecule returned a parasite growth, % of DMSO control of 69.9%. For the same molecule, in test [6], the parasite growth remaining, % of DMSO control (lower = more inhibition) came out at 90.5%. The same molecule registered a parasite growth, % of control (lower = inhibition) in test [7] of 46.9%. Moreover, the growth, % of control in test [8] worked out at 78.5%.

`NC(=NCCC[C@H](N)C(=O)O)N[N+](=O)[O-]`: the outcome in test [2], in test [3] and in test [4] was inactive. Besides, in test [1], the max response was 11.8% (inactive).

As for `CC1=NN=C(c2ccc(N)cc2)c2cc3c(cc2C1)OCO3`, the outcome in test [2], in test [3] and in test [4] was inactive. Further, the max response in test [1] is 7.34% (inactive). Also, in test [5], the parasite growth, % of DMSO control came to 133%. Moreover, the parasite growth remaining, % of DMSO control (lower = more inhibition) in test [6] amounted to 108%. This molecule also gave a parasite growth, % of control (lower = inhibition) in test [7] of 93%. The molecule also registered a growth, % of control in test [8] of 685%.

`NCCc1c[nH]c2ccc(O)cc12`: the result in test [2], in test [3] and in test [4] was inactive. In test [1], the max response was 9.61% (inactive).

For `O=C1CCCN1CC#CCN1CCCC1`, the result in test [2], in test [3] and in test [4] was inactive. Also, the max response in test [1] is 30.9% (inactive).

As to `NC(=O)CN1CC(O)CC1=O` (centres undefined), the outcome in test [2], in test [3] and in test [4] was inactive. In addition, the max response in test [1] was -2.78% (inactive) and 8.87% (inactive).

With `Cc1nccc2c1[nH]c1ccccc12`, the result in test [2], in test [3] and in test [4] was inactive. Also, in test [1], the max response was 22.2% (inactive).

Regarding `C[C@@H](N)Cc1cnc[nH]1`, the outcome in test [2], in test [3] and in test [4] was inactive. Moreover, the max response in test [1] was 1.66% (inactive).

Turning to `C[C@@H]1O[C@H](C[N+](C)(C)C)C[C@H]1O`, the outcome in test [2], in test [3] and in test [4] was inactive. Also, the max response in test [1] was 7.91% (inactive).

As to `CCCCc1ccc(C(=O)O)nc1`, the outcome in test [2], in test [3] and in test [4] was inactive. The max response in test [1] is 4.22% (inactive) and 15% (inactive).

On to `O=C(O)Cc1cnc[nH]1`, for which the outcome in test [2], in test [3] and in test [4] was inactive. Further, in test [1], the max response is 3.18% (inactive).

Turning to `CO[C@H]1C=CC=C(C)C(=O)NC2=CC(=O)C(NCCN(C)C)=C(C[C@@H](C)C[C@H](OC)[C@@H](O)[C@@H](C)C=C(C)[C@@H]1OC(N)=O)C2=O`, the Potency in test [1] was 0.0469 µM (active).

Consider `COC(=O)[C@@H](N)CCCN=C(N)N[N+](=O)[O-]`, for which the result in test [2], in test [3] and in test [4] was inactive. The max response in test [1] is 6.28% (inactive). In test [5], this molecule yielded a parasite growth, % of DMSO control of 91.3%. In addition, in test [6], the parasite growth remaining, % of DMSO control (lower = more inhibition) is 94.8%. This molecule also returned a parasite growth, % of control (lower = inhibition) in test [7] of 82%.
